FAS TE block – inhibitors of human fatty acid synthase thioesterase domain | 360,000 compounds, 0.67% hits | recombinant FAS-TE, OMFH fluorogenic substrate, fluorescence endpoint | AID 602261 | P49327 | inhibition, % at 15 µM;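 active = compounds whose normalised, plate-corrected inhibition of enzyme fluorescence in the single-dose primary screen is 50% or more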;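 also: 0% = DMSO with enzyme and 100% = substrate without enzyme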
MPTP block – blocks calcium-induced mitochondrial swelling. AID 602449. 360,000 compounds, 1.4% hits. inhibition, % at 10 µM. isolated mouse mitochondria, Ca2+ swelling absorbance, 30 min;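 active = inhibition of 50% or more, scaled per plate between neutral and stimulator controls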;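 also: 0% = DMSO wells given calcium and 100% = 1 mM EGTA wells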
MIN6 prolif – induces beta-cell replication in MIN6 cells; MIN6 cells proliferation, ATPlite luminescence, 48 h; cells starved in 0.2% serum; 100% = growth in 10% serum; proliferation, % at 10 µM; 330,000 compounds, 0.29% hits; AID 2380;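 active = compounds whose signal lies at least 3.5 SD above the mean of all wells on their plate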;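 also: 0% = DMSO-treated cells in low-serum medium and 100% = 10% serum control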
GRIN3A LBD mod – modulators (binders) of human NR3A ligand-binding domain. AID 1259313. Tm shift relative to glycine control, % at 25 µM. NR3A LBD differential scanning fluorimetry, Tm shift; 0% = protein alone, 100% = glycine-bound protein. 340,000 compounds, 2.5% hits;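 active = melting temperature shift of at least 10% of the positive control shift, at one fixed dose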
pCIP destab – compounds decreasing mouse p/CIP protein stability; 290,000 compounds, 0.01% hits; Q05BA5; AID 1984; decrease of EGFP signal, % at 10 µM; F442A p/CIP-EGFP cells, EGFP fluorescence, 16 h;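 active = EGFP signal decrease of at least 30% at 10 µM or well 3 SD below plate mean, unless failing retest; inactive = the rest, including hits failing retest or dose response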
Target sequence (Q05BA5 1-1403): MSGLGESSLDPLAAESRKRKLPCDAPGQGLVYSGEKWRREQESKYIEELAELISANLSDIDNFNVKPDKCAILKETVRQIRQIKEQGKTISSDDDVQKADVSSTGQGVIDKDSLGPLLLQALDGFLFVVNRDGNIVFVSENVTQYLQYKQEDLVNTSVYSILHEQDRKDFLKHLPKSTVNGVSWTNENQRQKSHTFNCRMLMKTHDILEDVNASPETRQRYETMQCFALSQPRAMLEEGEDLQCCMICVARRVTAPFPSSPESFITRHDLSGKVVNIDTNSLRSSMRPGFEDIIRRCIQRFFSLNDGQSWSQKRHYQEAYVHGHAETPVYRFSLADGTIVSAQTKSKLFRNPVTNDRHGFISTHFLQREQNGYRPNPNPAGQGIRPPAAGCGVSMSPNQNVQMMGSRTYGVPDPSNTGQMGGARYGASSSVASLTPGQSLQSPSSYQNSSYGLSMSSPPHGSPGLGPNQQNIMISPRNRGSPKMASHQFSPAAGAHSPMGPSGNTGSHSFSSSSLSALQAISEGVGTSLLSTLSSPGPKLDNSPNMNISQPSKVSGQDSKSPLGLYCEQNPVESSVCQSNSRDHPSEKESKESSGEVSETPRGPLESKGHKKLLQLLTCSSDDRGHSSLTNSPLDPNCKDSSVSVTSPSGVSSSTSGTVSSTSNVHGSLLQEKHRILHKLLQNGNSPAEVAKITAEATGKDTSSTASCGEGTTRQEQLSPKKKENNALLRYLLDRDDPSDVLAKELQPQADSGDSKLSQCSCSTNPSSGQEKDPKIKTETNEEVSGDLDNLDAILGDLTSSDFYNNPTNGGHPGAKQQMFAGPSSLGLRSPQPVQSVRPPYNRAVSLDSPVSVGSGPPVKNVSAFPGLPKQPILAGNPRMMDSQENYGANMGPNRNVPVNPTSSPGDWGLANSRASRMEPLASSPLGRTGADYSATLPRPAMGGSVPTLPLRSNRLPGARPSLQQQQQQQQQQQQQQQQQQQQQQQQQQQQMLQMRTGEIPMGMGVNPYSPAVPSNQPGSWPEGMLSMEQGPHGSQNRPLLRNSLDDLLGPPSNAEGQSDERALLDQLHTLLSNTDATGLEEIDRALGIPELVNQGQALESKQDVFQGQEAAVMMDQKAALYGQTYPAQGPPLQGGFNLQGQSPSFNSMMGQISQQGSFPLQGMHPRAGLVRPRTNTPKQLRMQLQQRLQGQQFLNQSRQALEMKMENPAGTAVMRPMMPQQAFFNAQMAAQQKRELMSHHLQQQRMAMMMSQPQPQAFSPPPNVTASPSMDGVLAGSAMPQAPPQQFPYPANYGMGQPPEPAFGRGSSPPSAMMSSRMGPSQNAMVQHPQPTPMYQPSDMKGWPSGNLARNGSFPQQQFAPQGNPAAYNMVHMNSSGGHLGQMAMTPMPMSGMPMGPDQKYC
FAS-TE inh conf – confirmation of human fatty acid synthase thioesterase inhibitors | shares compounds with FAS TE block | recombinant FAS-TE, OMFH fluorogenic substrate, fluorescence | inhibition, % at 15 µM | 2,300 compounds, 45% hits;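 active = compounds inhibiting the enzyme by at least 50% at 15 µM in any one of the replicates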;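 also: 0% = enzyme with DMSO only and 100% = wells lacking enzyme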
An asterisk follows results filed as active. An excerpt weighted towards active compounds, which were near 4.1% of everything screened.

For Cc1cccc(C)c1NC(=S)N=Nc1c(O)n(C)c2ccc(S(=O)(=O)N3CCOCC3)cc12 the results were FAS TE block 76*, MPTP block 0, MIN6 prolif -6, GRIN3A LBD mod -2, pCIP destab 2 and FAS-TE inh conf 31.
For CCn1cc(C(=O)NCc2ccco2)c(=O)c2cc(S(=O)(=O)N3CCc4ccccc4C3)ccc21 the results were FAS TE block 47, MPTP block 2, MIN6 prolif -4, GRIN3A LBD mod -5 and pCIP destab -8.
For Cc1csc(NC(=O)CCNC(=O)c2ccc([N+](=O)[O-])cc2)n1 the results were FAS TE block 68*, MPTP block 0, MIN6 prolif -1, GRIN3A LBD mod -9, pCIP destab 9 and FAS-TE inh conf 71*.
`Cc1ccc(C(=O)N2CCN(c3ncnc4c(C)csc34)CC2)cc1` gave FAS TE block -11, MPTP block 34, MIN6 prolif -4, GRIN3A LBD mod 1 and pCIP destab -13.
CCCCN(CCCNC(=O)c1c(C)cc(=O)oc1C)c1ccccc1 was read as FAS TE block 51*, MPTP block -1, MIN6 prolif -1, GRIN3A LBD mod 0, pCIP destab 9 and FAS-TE inh conf 7.
CC1CCCC(C)N1C(=S)SCC(=O)O (stereo not given) was read as FAS TE block -3, MPTP block 0, MIN6 prolif -3, GRIN3A LBD mod 2 and pCIP destab -23.
Screening COc1ccc([N+](=O)[O-])cc1NC(=O)c1ccc(CN(c2ccc(C)c(C)c2)S(C)(=O)=O)cc1 returned FAS TE block 68*, MPTP block 1, MIN6 prolif -2, GRIN3A LBD mod -4, pCIP destab -2 and FAS-TE inh conf 34.
For O=C(CNC(=O)c1ccco1)N/N=C/c1ccc(C(=O)O)cc1 the results were FAS TE block -6, MPTP block -2, MIN6 prolif 0, GRIN3A LBD mod 1 and pCIP destab -24.
`Cc1ccc(S(=O)(=O)N(C(=O)c2ccncc2)c2ccc(OC(=O)c3ccncc3)c3ccccc23)c(C)c1` gave FAS TE block 46, MPTP block -3, MIN6 prolif -5, GRIN3A LBD mod 0 and pCIP destab 0.
`O=C(c1cc2cc([N+](=O)[O-])ccc2oc1=O)N1CCN(C2CCCCC2)CC1` gave FAS TE block 61*, MPTP block -3, MIN6 prolif -3, GRIN3A LBD mod 0, pCIP destab -28 and FAS-TE inh conf 47*.
O=C(CCCn1c(SCc2cccc([N+](=O)[O-])c2)nc2ccccc2c1=O)NCC1CCCO1 (stereo not given) was read as FAS TE block 86*, MPTP block -1, MIN6 prolif -4, GRIN3A LBD mod 1, pCIP destab 1 and FAS-TE inh conf 30.
CN(C(=O)c1ccc(NC(=O)Cc2ccc([N+](=O)[O-])cc2)cc1)C1CCCC1 was read as FAS TE block 8, MPTP block 4, MIN6 prolif -3 and GRIN3A LBD mod -9.
For Cc1cccc(C(=O)Oc2ccccc2/C=N/NC(=O)c2ccc(NC(=O)C(C)(C)C)cc2)c1 the results were FAS TE block 66*, MPTP block -1, MIN6 prolif 0, GRIN3A LBD mod 6, pCIP destab -7 and FAS-TE inh conf 18.
For COc1cc(NC(=O)c2noc3c2CCCC3)c(OC)cc1Cl the results were FAS TE block 0, MPTP block 3, MIN6 prolif -1, GRIN3A LBD mod -2 and pCIP destab -8.
For Cc1ccc(NS(=O)(=O)c2cccc(C(=O)N/N=C/c3c(C)nn(-c4ccccc4)c3N3CCCC3)c2)c(C)c1 the results were FAS TE block 51*, MPTP block -1, MIN6 prolif -2, GRIN3A LBD mod 5, pCIP destab 0 and FAS-TE inh conf 19.
For O=C(c1ccc(S(=O)(=O)N2CCCC2)cc1)N1CCC(CN2C(=O)c3cccc4cccc(c34)C2=O)CC1 the results were FAS TE block 3, MPTP block 0, MIN6 prolif -5, GRIN3A LBD mod 0 and pCIP destab -2.
Screening COc1ccc(OC)c(S(=O)(=O)ON2C(=O)c3ccccc3C2=O)c1 returned FAS TE block 79*, MPTP block 1, MIN6 prolif -3, GRIN3A LBD mod 1, pCIP destab -3 and FAS-TE inh conf 66*.
Cc1ccc(-c2csc3nc(C(C)C)oc(=O)c23)c(C)c1 was read as FAS TE block 86*, MPTP block -1, MIN6 prolif 2, GRIN3A LBD mod 0, pCIP destab -4 and FAS-TE inh conf 69*.
`CCN1C(=O)[C@H]2[C@@H](c3ccc(C)cc3)N3C(=O)N(c4ccc(C)cc4)C(=O)[C@@]3(Cc3ccccc3)[C@H]2C1=O` gave FAS TE block 13, MPTP block 0, MIN6 prolif -3, GRIN3A LBD mod -1 and pCIP destab 6.
For Cc1sc2ccccc2c1CNC[C@H]1O[C@@H](n2cnc(C(N)=O)n2)[C@H](O)[C@@H]1O the results were FAS TE block -11, MPTP block -1 and GRIN3A LBD mod 0.
Cc1ccc(S(=O)(=O)Nc2ccc3c(c2)C(=O)N([C@H](C)CO)C[C@H](C)[C@H](CN(C)C(=O)Nc2cccc4ccccc24)OCCCC[C@@H](C)O3)cc1 was read as FAS TE block 61*, MPTP block 0 and FAS-TE inh conf 5.
`O=C(Oc1ccccc1C(=O)Nc1ccccc1)c1ccc(Br)c([N+](=O)[O-])c1` gave FAS TE block 78*, MPTP block 8, MIN6 prolif -6, GRIN3A LBD mod 2, pCIP destab -5 and FAS-TE inh conf 76*.
Screening COc1cc(OC)c(C2=NOC(C(=O)N3CCN(C(=O)c4ccco4)CC3)C2)cc1Cl (stereo not given) returned FAS TE block 30, MPTP block -1, MIN6 prolif -2, GRIN3A LBD mod -1 and pCIP destab -6.
Cc1cccc(C2Nc3ccccc3C(=O)N2NC(=O)c2ccc([N+](=O)[O-])cc2)n1 (stereo not given) was read as FAS TE block 53*, MPTP block 0, MIN6 prolif 0, GRIN3A LBD mod -3, pCIP destab -8 and FAS-TE inh conf 62*.
`Cc1cccc([C@@H]2[C@@H]3C(=O)N(Cc4ccccc4)C(=O)[C@@H]3[C@]3(Cc4ccc(Cl)cc4)C(=O)N(c4ccccc4)C(=O)N23)c1` gave FAS TE block 93*, MPTP block 0, MIN6 prolif -6, GRIN3A LBD mod -4, pCIP destab 3 and FAS-TE inh conf 23.
Screening Nc1c2c(nc3ccc(Br)cc13)N(Cc1ccccc1)CC2 returned FAS TE block 5, MPTP block 2, MIN6 prolif 3, GRIN3A LBD mod 0 and pCIP destab 5.
